From the supplement of paper PMC6555819

test system: THRa homodimer (NR concentration 90 nM); assay: PBM binding z-score (relative to random genomic background probes); higher = stronger binding; sequences stand for … in GC…GCGATTGACAGCGTAGAATGAAGG
Method in brief: (§1)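 Custom Agilent 4×180K protein-binding microarrays carried double-stranded probes. Their 34-nt variable regions held direct-repeat seeds, single-nucleotide variants, half-site ablations and random human genomic background sequences. Arrays were incubated 1 h with ligand-free nuclear receptor dimers in PBS pH 7.4, 2% milk, 0.02% Triton X-100, 1 mM DTT, 0.2 mg/mL BSA and 0.4 mg/ml salmon testes DNA. Antibodies against each partner (one per run) detected binding, and scanned fluorescence was regression-normalized. Binding z-scores use random background probes as reference.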

Sequence	PBM binding z-score
ACAGACAGGTGAGTGAAGCTAACTCAGCTGGACG	-1.16
AGTCAAAGTTCATCTATGTAACGTAAGATATGCT	-0.492
ATCTCTAGGTAAAAGTTCAGTGCATCCCGAGGAT	0.48
ATCTCTAGGTAAAGTTAGTTCAGTGAATGCAAAT	0.737
GCGACTGGGGCAAAGCAGGTGACCATAAGGTTGG	-0.094
TCTTGAAGATCAAAGGTTAAGAAAGCCGAAGCCT	-0.659
TCTAGCAGGCCGGAGGGTCACTCAAGAGGTACGG	-0.391
CTACCAATGTGAACAAGGTCGTTGATTACTATTC	1.33
GCTATTAGCTGAAAGGGCAACCGAATGATTCTCG	-0.714
CGAACTAGGTCAAGGACAGCGAATCTCCGCACGC	2.2
CCTACTGGGCCCTCAGGTCATTGATATCAACGTT	2.78
CATACAGGGTCAACTAGGCCAGAGTAGGGACGGC	1.5
GTACCAAGGTGAAAAGGTCGTTGATGAGTAGGCG	0.7
CGTCCAAGGTCATAGGAGGTAAGTGAAGACAGAT	2.43
CGAACTAGGTCATCCAGGAAAGTGAATACATTGA	0.863
TCTAGATGGTCACGGAGGTCACACACGACGGGTA	2.6
GGAACGAGGGCAAAGTTGATAGTATCTGTCGACG	0.0529
TCTTGTAGATCAACAGGAGGTTAAGAAGGATCGA	-0.619
TCTTGTAGATCAAAGGTTCAGAAAGCCGAAGCCT	-0.308
CGTCCAAAGTCAGCAGGTCAGTGAAAGCGACGTG	0.291

Sequence	PBM binding z-score
CCTTACGGGTCAACGTTATAGCACGGGTGGTACG	-0.182
TATGCAGGGTCAAAGGCCAGAGTACGAATGTCGA	0.361
TCATGTAGGTAATACAGGTGAAAGTCGGCATCTA	-0.119
CAAACTAGGTCAAAGTCAAAGTCGGTTTGTGCCA	0.817
TCGAGTAGGATAGTCGGGGCATTCAGCCAACATA	-0.471
GCTCAGAGGACAAGGTCAGAGCTTTGTCCGTAGA	1.34
TCTACTAGGTCAACGATGGTCAGCTAATCTGCTA	1.37
TCTCGGAGGACACGAAGGTCACAGCTTTCCAGAG	1.77
CGAACGAGGGCATGATTTGATAGCAAATGCCGAT	-0.278
TCAATTAGTTGAAGGGCAACCGACGAGTCCGTTT	-0.267
AGTCAAAGTTCATCTAGGTAACGTGAGATATGCT	0.297
CGTCCTAGGTCAGCAGGTCAGTGAAAGCGACGTG	1.1
CAGACTAGGTCACCGGAAGGTCAAAGTCCGCATG	2.62
TCGAGTAGGTTACCAATGTGGCATTCAGCTTTCT	-0.499
TCATATAGGTAATACAGGTGGAAGTCGGCATCTA	0.0491
TCTAGCAGGCCAGAGGGTCACTTAAGAGGTACGG	-0.266
TGAATGAGGCTATAAGATCAGGGAACGTTGCAAA	-0.324
CCTGCTAGGTCATGGTTAGCTAATCTACAGTATG	1.03
GCGACTGGGGCAAAGCAGGATACCATAAGGTTGG	-0.419
TCTCGGAGGGCACGAAAGGTCAGAGCTCGACATC	0.163

test system: VDR:RXRa (NR concentration 270 nM, RXRa partner concentration 90 nM); assay: as above
Method in brief: as §1

Sequence	PBM binding z-score
ACAGACAGGTGAGTGAAGCTAACTCAGCTGGACG	-0.513
AGTCAAAGTTCATCTATGTAACGTAAGATATGCT	4.75
ATCTCTAGGTAAAAGTTCAGTGCATCCCGAGGAT	1.69
ATCTCTAGGTAAAGTTAGTTCAGTGAATGCAAAT	1.42
GCGACTGGGGCAAAGCAGGTGACCATAAGGTTGG	-0.478
TCTTGAAGATCAAAGGTTAAGAAAGCCGAAGCCT	1.64
TCTAGCAGGCCGGAGGGTCACTCAAGAGGTACGG	1.03
CTACCAATGTGAACAAGGTCGTTGATTACTATTC	3.77
GCTATTAGCTGAAAGGGCAACCGAATGATTCTCG	-0.0457
CGAACTAGGTCAAGGACAGCGAATCTCCGCACGC	1.31
CCTACTGGGCCCTCAGGTCATTGATATCAACGTT	1.43
CATACAGGGTCAACTAGGCCAGAGTAGGGACGGC	5.1
GTACCAAGGTGAAAAGGTCGTTGATGAGTAGGCG	2.59
CGTCCAAGGTCATAGGAGGTAAGTGAAGACAGAT	4.61
TCTAGATGGTCACGGAGGTCACACACGACGGGTA	6.25
GGAACGAGGGCAAAGTTGATAGTATCTGTCGACG	1.21
TCTTGTAGATCAACAGGAGGTTAAGAAGGATCGA	0.575
TCTTGTAGATCAAAGGTTCAGAAAGCCGAAGCCT	1.47
CGTCCAAAGTCAGCAGGTCAGTGAAAGCGACGTG	0.372

Sequence	PBM binding z-score
CCTTACGGGTCAACGTTATAGCACGGGTGGTACG	3.03
TATGCAGGGTCAAAGGCCAGAGTACGAATGTCGA	4.61
TCATGTAGGTAATACAGGTGAAAGTCGGCATCTA	0.207
CAAACTAGGTCAAAGTCAAAGTCGGTTTGTGCCA	2.38
TCGAGTAGGATAGTCGGGGCATTCAGCCAACATA	-0.319
GCTCAGAGGACAAGGTCAGAGCTTTGTCCGTAGA	1.69
TCTACTAGGTCAACGATGGTCAGCTAATCTGCTA	2.27
TCTCGGAGGACACGAAGGTCACAGCTTTCCAGAG	4.05
CGAACGAGGGCATGATTTGATAGCAAATGCCGAT	0.55
TCAATTAGTTGAAGGGCAACCGACGAGTCCGTTT	0.667
AGTCAAAGTTCATCTAGGTAACGTGAGATATGCT	5.17
CGTCCTAGGTCAGCAGGTCAGTGAAAGCGACGTG	2.07
CAGACTAGGTCACCGGAAGGTCAAAGTCCGCATG	5.78
TCGAGTAGGTTACCAATGTGGCATTCAGCTTTCT	-0.0444
TCATATAGGTAATACAGGTGGAAGTCGGCATCTA	1.14
TCTAGCAGGCCAGAGGGTCACTTAAGAGGTACGG	1.26
TGAATGAGGCTATAAGATCAGGGAACGTTGCAAA	-0.38
CCTGCTAGGTCATGGTTAGCTAATCTACAGTATG	1.39
GCGACTGGGGCAAAGCAGGATACCATAAGGTTGG	-0.613
